Structures are written as SMILES. In all, about 52,000 compounds went through this assay and about 4,300 (8.3%) were called active. The full list was thinned out, with actives kept by preference. Values without a mark were called inactive. No stated cut-off is given here; in the data, active means survival mostly below about 52% (no sharp cut-off); inactive means mostly above about 56%.

This experiment concerns DeltatarO mutant. As to the kind of experiment: S. aureus survival, RN4220 and DeltatarO strains – OD600, teichoic acid synthesis inhibitors, primary screen (AID 463173). The settings on record: S. aureus RN4220 wild type/DeltatarO growth, OD600, 18 h, active compounds read low, screened at 18.75 µg/mL (by protocol).
On to `O=C(Cn1ncc2c3ccccc3n(Cc3ccccc3F)c2c1=O)NCc1ccccc1Cl`, for which the survival is 78%.

With `Cn1c(=O)c2c(nc(N3CCOCC3)n2Cc2ccccc2F)n(C)c1=O`, the survival was 71%.

As to `CCc1c(C)sc2c1CCN(Cc1ccccc1F)C2c1ccccc1` (stereo unspecified), the survival was 102%.

Take `CN(C)c1ccc(C(CNS(=O)(=O)c2ccc(F)cc2)N2CCOCC2)cc1` (stereo unspecified): the survival was 92%.

For the molecule `Cc1ccc(C(=O)Nc2cccc3cccnc23)cc1Cl`, the survival is 72%.

On to `CCCOc1ccc(Oc2nc(NCC(C)C)nc(N3CCOCC3)n2)nn1`, for which the survival was 74%.

In the case of `O=C(Nc1c(C(=O)N2CCN(c3ccccc3)CC2)oc2ccccc12)c1ccco1`, the survival is 37% (active).

As to `Cc1ccc2occ(CC(=O)N(Cc3ccc(Cl)cc3)C3CCS(=O)(=O)C3)c2c1` (stereo unspecified), the survival was 64%.

As to `Cc1cc(C)n(-c2nc3ccccc3nc2Nc2cc(C(=O)O)ccc2C)n1`, the survival was 42% (active).

`COC(=O)CN(c1ccccc1Cl)S(C)(=O)=O`: the survival was 52%.

With `Cc1ccccc1CS(=O)(=O)Cc1ccc(C(=O)NCc2ccc(F)cc2)o1`, the survival is 47% (active).

Turning to `COC(=O)c1c(NC(=O)C2c3ccccc3Oc3ccccc32)sc2c1CCC(C)C2` (stereo unspecified), the survival is 56%.

With `COc1ccc(CNC(=O)COCc2cc(-c3ccc4c(c3)OCO4)on2)cc1`, the survival is 94%.

Take `COc1ccccc1NC(=O)CSc1ccc(-c2sc(C)nc2C)nn1`: the survival was 92%.

As to `CCOc1ccc(CNC(=O)Cn2c(=O)c3cccn3c3ccc(F)cc32)cc1`, the survival is 80%.

Regarding `CCCc1cc(N2CCN(c3cccc(C)c3C)CC2)n2cnnc2n1`, the survival was 52%.

In the case of `Cc1cc(C)cc(-n2c(SCC(=O)N3CCCC3)nc3c([nH]c4ccccc43)c2=O)c1`, the survival is 89%.

As to `CSc1nc(=O)c2c(n1C)NC(=O)CC2c1ccccc1OC(C)C` (stereo unspecified), the survival is 46%.

Turning to `Cc1ccc(CNC(=O)c2cccc(Nc3nc4ccccc4n4nnnc34)c2)cc1`, the survival was 45%.

As for `Cc1ccc(CN2C(=O)c3ccccc3Sc3ccc(C(=O)NCCCN4CCOCC4)cc32)cc1`, the survival is 126%.

`Cc1ccc(NC(=O)CSc2nnc(-c3ccc([N+](=O)[O-])cc3)o2)c(C)c1`: the survival is 73%.

Take `CCCn1cc(S(=O)(=O)c2cc(C)ccc2C)c(=O)c2cc(F)c(N3CCN(CC)CC3)cc21`: the survival was 80%.

As to `COc1ccc(-c2cc(C(=O)NCc3ccc(C)cc3)c3cc(C(C)C)ccc3n2)cc1`, the survival is 76%.

On to `COc1ccc(-c2cc3nccc(C4CCN(C(=O)OC(C)(C)C)CC4)n3n2)cc1`, for which the survival was 102%.

Regarding `CCOC(=O)c1[nH]c(C)c(CCC(=O)Nc2cc(Cl)c(OC)cc2OC)c1C`, the survival is 122%.

Take `Cc1ccc(CCNC(=O)c2ccc(Nc3nc4ccccc4n4nnnc34)cc2)cc1`: the survival is 72%.

As for `O=S(=O)(NCC(c1ccco1)N1CCOCC1)c1ccc(Cl)cc1` (stereo unspecified), the survival was 86%.

Consider `Cc1ccccc1C(=O)OCc1cc(=O)n2nc(-c3cccs3)sc2n1`, for which the survival is 117%.

Take `CCOC(=O)c1ccc(NC(=O)CCC(=O)N2Cc3ccccc3Oc3ncccc32)cc1`: the survival was 92%.

On to `CCC(C(=O)N(C)Cc1ccccc1)n1nc(C)c2sc3ccccc3c2c1=O` (stereo unspecified), for which the survival was 66%.

As for `Cc1c(C(=O)N(Cc2ccc(N(C)C)cc2)CC2CCCO2)oc2ccc(Br)cc12` (stereo unspecified), the survival was 58%.

Turning to `CCOC(=O)C1CCN(c2c(C(=O)c3ccc(OCC)cc3)cnc3ccc(OC)cc23)CC1`, the survival was 37%.

For `CCN(CCCNC(=O)CN1N=C(c2ccc(C)cc2)CCC1=O)c1ccccc1`, the survival was 0% (active).

With `O=C1C(c2ccc(C(F)(F)F)cc2)=C(Nc2ccc(Cl)cc2)c2ccccc21`, the survival was 63%.

As to `CCN(CC)CCCNc1cc(-c2ccccc2)nc(C)n1`, the survival was 65%.

With `COc1ccc(-c2cc(C(=O)Nc3c(C)nn(Cc4ccc(C)cc4)c3C)no2)cc1OC`, the survival was 60%.

Consider `COC(=O)c1c(NC(=O)CCCOc2cccc(C)c2)sc2c1CCC(C)C2` (stereo unspecified), for which the survival is 10% (active).

Take `CN1CCN(C(=O)/C(=C/c2cccs2)NC(=O)c2cccs2)CC1`: the survival was 74%.

For `COc1cc(CN(C(=O)c2ccc(Cl)cc2)C2CCS(=O)(=O)C2)cc(OC)c1OC` (stereo unspecified), the survival is 69%.

Take `O=C(CCn1cnc2ccccc2c1=O)NCc1ccccc1`: the survival was 109%.

For `CCCc1nn2c(=O)cc(COC(=O)c3ccccc3NC(=O)c3ccc(OCC)cc3)nc2s1`, the survival was 49%.

With `COc1ccc(-c2cc(=O)oc3c4c(ccc23)OCN(Cc2cccc(OC)c2)C4)cc1`, the survival was 38% (active).

Take `O=C(Cc1ccccc1F)N1CCC(c2nc3c(nnn3Cc3cccc(Cl)c3)c(=O)[nH]2)CC1`: the survival is 44% (active).

Regarding `Cc1ccc(Cn2cc(S(=O)(=O)c3ccc(Cl)cc3)c(=O)c3cc4c(cc32)OCO4)cc1`, the survival is 77%.

`CCOC(=O)c1cc(-c2ccc(F)cc2)n(CCC(=O)Nc2nc3cc(C)c(C)cc3s2)c1C`: the survival was 85%.

Turning to `COc1ccc(OCC2c3cc(OC)c(OC)cc3CCN2C(=O)c2ccc(F)cc2)cc1` (stereo unspecified), the survival was 94%.

For `CCCCN(CC)C(=O)c1c[nH]c2ccc(S(=O)(=O)N(C)c3ccc(Cl)cc3)cc2c1=O`, the survival was 95%.

As to `COc1ccc(OC)c(C2NC(=O)NC(C)=C2C(=O)Nc2cc(C)cc(C)c2)c1` (stereo unspecified), the survival was 47%.

On to `COc1cc2ccccc2cc1C(=O)Nc1ccc2oc(-c3ccc(Cl)cc3)nc2c1`, for which the survival is 59%.

For the molecule `CCCOc1ccccc1-c1nc(SCC(=O)c2ccccc2)n[nH]1`, the survival is 109%.

Take `COc1ccc(CNC(=O)c2cccn2-c2nnc(N3CCCC3)s2)c(OC)c1`: the survival was 91%.

With `COC(=O)c1cnn2c(C)c(Cc3c(C)cc(C)cc3C)c(C)nc12`, the survival is 83%.

With `COc1ccc(CCCc2n[nH]c(=S)o2)c(C)c1`, the survival is 94%.

On to `COc1cc(NC(=O)CCCSc2nc(-c3ccco3)cc(C(F)(F)F)n2)cc(OC)c1OC`, for which the survival was 38% (active).

Turning to `COc1ccc(OC)c(NC(=O)/C=C/c2ccc(C)o2)c1`, the survival is 40% (active).

With `Cc1cc(C)cc(NC(=O)c2cc3c(=O)n(Cc4ccco4)ccc3nc2C)c1`, the survival is 73%.

As to `CCOC(=O)c1ccccc1NC(=O)c1cc2c(s1)-c1c(C)cccc1OC2`, the survival was 137%.

In the case of `CC(=O)Nc1ccc(S(=O)(=O)NCC2CCC(C(=O)NCc3ccccc3)CC2)cc1` (stereo unspecified), the survival was 71%.

Take `COc1ccc(-c2nn(C)c3sc(C(=O)N4CCN(c5cc(Cl)ccc5C)CC4)cc23)cc1OC`: the survival was 103%.

Consider `Cc1ccc(Cl)cc1N1CCN(C(=O)c2c(C)oc3ncnc(N4CCOCC4)c23)CC1`, for which the survival was 89%.

On to `Cc1ccc(NC(=O)Cn2c(=O)n(CCCCC(=O)NCc3ccc4c(c3)OCO4)c(=O)c3ccccc32)cc1`, for which the survival was 72%.

Take `Cc1ccc(Cl)cc1N1CCN(C(=O)c2ccc3c(Cl)c4c(nc3c2)CCCC4)CC1`: the survival was 31% (active).

On to `Cc1cccc(-c2cc3nc4c(c(N5CCCC5)n3n2)CCCC4)c1`, for which the survival is 123%.

As for `O=C(Nc1ccc2nc(SCCOc3ccccc3)sc2c1)c1ccco1`, the survival is 99%.

Regarding `CCC1Oc2ccc(C)cc2N(CC(=O)NCc2ccc(OC)cc2)C1=O` (stereo unspecified), the survival was 39% (active).

For the molecule `O=C(NCC12CC3CC(CC(C3)C1)C2)c1cc2nc(-c3ccc(Cl)cc3)cc(C(F)(F)F)n2n1`, the survival is 31% (active).

Regarding `CC1CCN(C(=O)Cn2cc(SCC(=O)Nc3ccccc3)c3ccccc32)CC1`, the survival was 67%.

As for `O=C1CC(c2nnc(Cc3ccc(F)cc3Cl)o2)CN1c1ccccc1` (stereo unspecified), the survival is 133%.

`Cc1ccc(NC(=O)N2CCN(c3nnc(C)c4c(C)n(-c5ccccc5)nc34)CC2)cc1Cl`: the survival was 94%.

On to `Cc1ccc(-c2cn3c(n2)sc2cc(C(=O)NCCCc4ccccc4)ccc23)c(C)c1`, for which the survival was 48%.

As to `CCOC(=O)CSc1nc(-c2ccccc2)cc(C(F)(F)F)c1C#N`, the survival is 70%.

As to `Cc1cc(Br)cc2c1N(Cc1ccccc1OC(C)C)C(=O)C2=O`, the survival is 22% (active).

Take `COc1ccc(-c2noc(-c3ccc(NC4CCCC4)c([N+](=O)[O-])c3)n2)cc1`: the survival is 108%.

`COc1ccc(CCNc2nc(-c3ccc(F)cc3)cc(C(F)(F)F)n2)cc1OC`: the survival was 109%.

Take `CC(C)C(=O)Nc1nnc(S(=O)(=O)N2c3ccccc3CC2C)s1` (stereo unspecified): the survival was 87%.

For `CCCCc1ccc(NC(=O)c2ccc3c(c2)CCN3S(=O)(=O)CC)cc1`, the survival was 38% (active).

Consider `CCc1ccc(-c2cn3c(n2)sc2cc(C(=O)NCCc4ccc(OC)cc4OC)ccc23)cc1`, for which the survival is 59%.

Turning to `COc1ccc2nc(SCC(=O)O)[nH]c2c1`, the survival was 104%.

Turning to `O=C(Nc1cc2c(cc1C(=O)c1ccc(Br)cc1)OCCO2)c1ccc(Cl)cc1`, the survival is 102%.

As to `Cc1cccc(NC(=O)CCn2cnnn2)c1`, the survival is 79%.

As for `O=C1c2[nH]nc(-c3ccccc3O)c2C(c2cccc(O)c2)N1Cc1ccncc1` (stereo unspecified), the survival was 103%.

As to `Cn1c(=O)oc2cc(S(=O)(=O)N3CCC(C(=O)N4CCN(c5ccc(Cl)cc5)CC4)CC3)ccc21`, the survival was 56%.

As to `CCOC(=O)c1ccc(Nc2nc3nonc3nc2Nc2cccc(C)c2C)cc1`, the survival is -1% (active).

`COc1cccc(C(=O)Nc2nnc(S(=O)(=O)N3CCCC3)s2)c1`: the survival is 33% (active).

For the molecule `CCOc1ccc(S(=O)(=O)NCCc2sc3nc(-c4ccc(F)cc4)nn3c2C)cc1`, the survival is 67%.

As for `Cc1ccc(C(=O)CC2(O)C(=O)N(CCc3ccccc3)c3ccc(Br)cc32)cc1` (stereo unspecified), the survival is 39%.

As for `C/C=C/C(=O)Nc1ccc(Cl)c(Cl)c1`, the survival was 70%.

As for `COc1ccc(NC(=O)c2cc(S(=O)(=O)N3CCCC(C)C3)cn2C)c(OC)c1` (stereo unspecified), the survival is 87%.

`Cc1ccc(-c2nc3sc(CCNC(=O)c4ccco4)c(C)n3n2)cc1`: the survival was 87%.

For the molecule `Cc1ccc(C(c2sc3nc(-c4ccco4)nn3c2O)N2CCC3(CC2)OCCO3)cc1` (stereo unspecified), the survival is 78%.

As for `NC(=O)c1ccc2nc(N)sc2c1`, the survival is 102%.
